Assays:
Test in all cases: log2 ratio of Biotin-Ahx-Ub-VS probe labelling (fragment/DMSO); higher = less target engagement (more negative = stronger competition), active = hit call of the paper (q ≤ 0.05, log2 ratio ≤ -1)
Settings in all cases: compound concentration: 200 uM; treatment time: 3 h
[1] = biological target: T1, OTUD6B (UniProt Q8N6M0)
T1 sequence (whole entry): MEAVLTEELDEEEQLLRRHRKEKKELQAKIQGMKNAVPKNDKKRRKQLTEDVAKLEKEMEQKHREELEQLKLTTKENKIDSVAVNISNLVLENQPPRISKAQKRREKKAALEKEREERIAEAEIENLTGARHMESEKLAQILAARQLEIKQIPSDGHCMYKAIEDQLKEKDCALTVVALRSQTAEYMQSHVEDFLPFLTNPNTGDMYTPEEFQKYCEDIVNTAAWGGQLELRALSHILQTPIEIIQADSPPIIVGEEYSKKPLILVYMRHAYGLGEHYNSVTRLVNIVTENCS
In short: (§1)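 Average log2 ratios of fragment over vehicle were obtained by unpaired t-test from global-median-normalised Spectronaut label-free quantities. Proteins with ≥2 unique peptides were included. HEK293T lysate (495 µg per sample) was treated in triplicate with fragment at 200 µM or vehicle for 3 h, then with Biotin-Ahx-Ub-VS at 0.5 µM final for 1 h, and labelled DUBs were NeutrAvidin-enriched and run by diaPASEF LC-MS/MS.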

[2] = biological target: T2, OTUD7B (UniProt Q6GQQ9)
T2 sequence (whole entry): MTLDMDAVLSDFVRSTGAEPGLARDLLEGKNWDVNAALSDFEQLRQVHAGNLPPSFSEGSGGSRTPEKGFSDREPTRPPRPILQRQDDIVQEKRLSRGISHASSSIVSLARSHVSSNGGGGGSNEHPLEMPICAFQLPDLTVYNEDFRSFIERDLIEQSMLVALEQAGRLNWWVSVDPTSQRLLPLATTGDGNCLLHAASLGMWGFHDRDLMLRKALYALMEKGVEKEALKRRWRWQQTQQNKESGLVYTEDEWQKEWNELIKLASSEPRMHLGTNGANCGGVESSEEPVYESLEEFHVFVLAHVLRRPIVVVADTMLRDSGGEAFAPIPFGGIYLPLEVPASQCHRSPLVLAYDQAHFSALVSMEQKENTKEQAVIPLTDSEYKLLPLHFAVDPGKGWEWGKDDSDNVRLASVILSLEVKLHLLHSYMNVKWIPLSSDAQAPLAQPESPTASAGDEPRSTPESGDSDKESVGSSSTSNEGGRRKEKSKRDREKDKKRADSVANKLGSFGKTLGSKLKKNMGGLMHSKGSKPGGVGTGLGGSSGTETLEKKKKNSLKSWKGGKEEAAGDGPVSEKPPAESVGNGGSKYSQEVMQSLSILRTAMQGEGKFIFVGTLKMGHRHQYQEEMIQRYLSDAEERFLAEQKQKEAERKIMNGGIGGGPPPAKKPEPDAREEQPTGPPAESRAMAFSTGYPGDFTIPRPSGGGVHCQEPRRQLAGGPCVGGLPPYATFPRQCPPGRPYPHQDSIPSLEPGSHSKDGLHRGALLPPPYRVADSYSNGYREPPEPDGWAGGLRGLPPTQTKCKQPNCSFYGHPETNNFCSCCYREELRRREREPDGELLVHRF
In short: as §1

[3] = biological target: PRPF8 (UniProt Q6P2Q9)
In short: as §1

[4] = biological target: T3, PSMD7 (UniProt P51665)
T3 sequence (whole entry): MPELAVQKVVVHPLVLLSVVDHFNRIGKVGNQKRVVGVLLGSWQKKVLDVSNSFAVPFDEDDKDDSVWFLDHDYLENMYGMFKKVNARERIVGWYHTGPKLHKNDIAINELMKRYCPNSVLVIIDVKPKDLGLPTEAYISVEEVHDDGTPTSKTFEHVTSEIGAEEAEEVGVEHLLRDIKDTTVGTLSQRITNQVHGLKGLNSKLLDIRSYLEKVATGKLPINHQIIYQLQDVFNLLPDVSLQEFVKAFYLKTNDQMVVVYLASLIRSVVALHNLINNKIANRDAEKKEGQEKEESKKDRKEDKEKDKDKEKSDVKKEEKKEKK
In short: as §1

[5] = biological target: UCHL1 (UniProt P09936)
In short: as §1

[6] = biological target: T4, UCHL3 (UniProt P15374)
T4 sequence (whole entry): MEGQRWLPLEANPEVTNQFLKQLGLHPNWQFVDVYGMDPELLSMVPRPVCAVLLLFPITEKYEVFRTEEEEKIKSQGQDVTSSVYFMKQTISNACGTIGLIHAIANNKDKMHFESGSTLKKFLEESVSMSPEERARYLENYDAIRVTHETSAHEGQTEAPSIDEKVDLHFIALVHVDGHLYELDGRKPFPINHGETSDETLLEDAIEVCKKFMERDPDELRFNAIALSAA
In short: as §1

[7] = biological target: T5, UCHL5 (UniProt Q9Y5K5)
T5 sequence (whole entry): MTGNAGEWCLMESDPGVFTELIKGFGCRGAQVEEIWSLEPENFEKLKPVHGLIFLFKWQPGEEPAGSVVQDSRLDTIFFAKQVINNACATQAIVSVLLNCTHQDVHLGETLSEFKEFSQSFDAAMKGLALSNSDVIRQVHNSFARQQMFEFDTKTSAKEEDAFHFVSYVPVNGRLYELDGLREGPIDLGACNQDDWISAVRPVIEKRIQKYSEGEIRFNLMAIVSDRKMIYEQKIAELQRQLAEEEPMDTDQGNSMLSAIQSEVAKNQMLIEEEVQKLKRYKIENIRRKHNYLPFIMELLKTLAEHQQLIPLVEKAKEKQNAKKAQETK
In short: as §1

[8] = biological target: USP10 (UniProt Q14694)
In short: as §1

[9] = biological target: T6, USP15 (UniProt Q9Y4E8)
T6 sequence (whole entry): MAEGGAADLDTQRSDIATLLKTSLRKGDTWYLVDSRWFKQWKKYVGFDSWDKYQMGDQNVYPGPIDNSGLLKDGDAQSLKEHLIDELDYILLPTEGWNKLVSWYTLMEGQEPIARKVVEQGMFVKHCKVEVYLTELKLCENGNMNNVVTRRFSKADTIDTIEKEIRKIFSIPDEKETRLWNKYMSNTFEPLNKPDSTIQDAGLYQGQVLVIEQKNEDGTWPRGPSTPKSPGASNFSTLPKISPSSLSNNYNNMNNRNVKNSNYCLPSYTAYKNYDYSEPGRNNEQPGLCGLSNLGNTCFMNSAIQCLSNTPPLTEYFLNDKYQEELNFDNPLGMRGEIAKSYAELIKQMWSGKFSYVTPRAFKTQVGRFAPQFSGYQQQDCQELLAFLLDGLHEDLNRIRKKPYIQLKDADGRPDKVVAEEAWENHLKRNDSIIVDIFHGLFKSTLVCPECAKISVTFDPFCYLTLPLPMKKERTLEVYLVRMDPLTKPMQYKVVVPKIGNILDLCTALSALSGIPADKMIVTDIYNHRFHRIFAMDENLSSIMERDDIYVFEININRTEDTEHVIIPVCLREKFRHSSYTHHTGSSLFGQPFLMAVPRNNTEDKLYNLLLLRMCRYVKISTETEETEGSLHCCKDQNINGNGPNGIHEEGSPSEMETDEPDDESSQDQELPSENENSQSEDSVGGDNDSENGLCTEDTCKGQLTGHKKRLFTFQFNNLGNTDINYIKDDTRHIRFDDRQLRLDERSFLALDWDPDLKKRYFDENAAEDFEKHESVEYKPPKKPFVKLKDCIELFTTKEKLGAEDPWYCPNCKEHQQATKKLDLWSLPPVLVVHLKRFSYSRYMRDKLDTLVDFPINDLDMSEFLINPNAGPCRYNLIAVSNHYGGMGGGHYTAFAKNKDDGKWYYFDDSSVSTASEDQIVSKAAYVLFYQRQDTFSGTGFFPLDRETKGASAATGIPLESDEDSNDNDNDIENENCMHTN
In short: as §1

[10] = biological target: USP16 (UniProt Q9Y5T5)
In short: as §1

Measured: log2 ratio of Biotin-Ahx-Ub-VS probe labelling

Chain of USP16 (Q9Y5T5 whole entry, looked up): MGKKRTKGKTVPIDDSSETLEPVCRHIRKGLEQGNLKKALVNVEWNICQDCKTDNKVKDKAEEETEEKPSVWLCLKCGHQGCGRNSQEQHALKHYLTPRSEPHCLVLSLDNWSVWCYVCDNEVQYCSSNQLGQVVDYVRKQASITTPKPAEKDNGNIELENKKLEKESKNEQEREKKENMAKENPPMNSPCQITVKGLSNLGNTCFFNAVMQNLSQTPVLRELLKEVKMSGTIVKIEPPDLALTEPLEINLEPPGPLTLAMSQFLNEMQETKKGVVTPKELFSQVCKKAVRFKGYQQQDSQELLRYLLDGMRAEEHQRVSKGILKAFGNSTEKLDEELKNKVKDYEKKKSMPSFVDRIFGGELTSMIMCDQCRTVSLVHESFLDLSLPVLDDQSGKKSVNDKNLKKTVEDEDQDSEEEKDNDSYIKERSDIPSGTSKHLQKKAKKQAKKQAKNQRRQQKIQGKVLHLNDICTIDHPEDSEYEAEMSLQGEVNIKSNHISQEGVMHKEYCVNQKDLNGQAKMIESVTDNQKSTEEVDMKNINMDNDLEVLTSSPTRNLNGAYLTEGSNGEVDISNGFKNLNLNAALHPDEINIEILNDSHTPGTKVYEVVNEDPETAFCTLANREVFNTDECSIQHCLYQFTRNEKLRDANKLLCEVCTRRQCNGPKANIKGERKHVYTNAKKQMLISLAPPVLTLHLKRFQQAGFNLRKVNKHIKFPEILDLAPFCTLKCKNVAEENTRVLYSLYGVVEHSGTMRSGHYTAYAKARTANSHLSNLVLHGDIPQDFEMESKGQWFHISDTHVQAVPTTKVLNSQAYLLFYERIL
Chain of USP10 (Q14694 whole entry): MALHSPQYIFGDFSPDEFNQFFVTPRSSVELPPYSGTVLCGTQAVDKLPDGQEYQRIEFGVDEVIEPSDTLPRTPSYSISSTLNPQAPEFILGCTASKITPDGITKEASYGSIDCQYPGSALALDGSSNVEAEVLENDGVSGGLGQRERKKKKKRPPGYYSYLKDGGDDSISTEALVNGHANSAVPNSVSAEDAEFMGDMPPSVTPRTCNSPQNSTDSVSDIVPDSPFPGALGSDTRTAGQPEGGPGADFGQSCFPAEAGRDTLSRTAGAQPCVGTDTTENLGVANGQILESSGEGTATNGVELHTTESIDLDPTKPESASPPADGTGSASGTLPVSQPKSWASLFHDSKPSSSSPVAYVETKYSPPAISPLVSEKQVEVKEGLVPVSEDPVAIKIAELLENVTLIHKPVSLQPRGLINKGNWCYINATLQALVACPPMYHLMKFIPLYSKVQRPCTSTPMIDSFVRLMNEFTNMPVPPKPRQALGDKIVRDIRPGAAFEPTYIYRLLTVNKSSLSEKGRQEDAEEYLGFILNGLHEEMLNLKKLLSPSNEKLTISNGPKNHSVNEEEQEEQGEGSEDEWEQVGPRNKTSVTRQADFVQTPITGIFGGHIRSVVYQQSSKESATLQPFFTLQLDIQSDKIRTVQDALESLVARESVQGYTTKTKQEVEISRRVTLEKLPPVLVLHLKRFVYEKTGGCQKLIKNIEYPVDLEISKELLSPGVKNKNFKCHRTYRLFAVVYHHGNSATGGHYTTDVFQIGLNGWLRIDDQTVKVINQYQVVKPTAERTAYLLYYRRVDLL
Chain of UCHL1 (P09936 whole entry, looked up): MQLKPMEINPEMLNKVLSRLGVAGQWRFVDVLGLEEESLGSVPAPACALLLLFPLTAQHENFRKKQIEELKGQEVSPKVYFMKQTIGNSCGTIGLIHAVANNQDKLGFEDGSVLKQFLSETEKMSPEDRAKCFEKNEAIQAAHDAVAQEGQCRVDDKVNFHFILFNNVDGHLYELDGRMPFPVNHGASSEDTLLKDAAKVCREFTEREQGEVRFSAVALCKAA

CC(c1ccccc1)N(C)C(=O)CCl (stereo not given)
inactive: [1] 0.00154 | [2] -0.433 | [3] -0.049 | [4] 0.0333 | [5] -0.925 | [6] 0.257 | [7] -0.0435 | [8] -0.134 | [9] -0.334 | [10] -0.635
